Bioassay records deposited in PubChem by National Center for Advancing Translational Sciences (NCATS).
D1 potentiator – human D1 dopamine receptor positive modulation | P21728 | 360,000 compounds, 0.036% hits | AID 504651 | potentiation, % at 10 µM | HEK293 TREx D1 cells, calcium flux, dopamine EC20 potentiation; in the data active means potentiation above about 30%; further: 0% is about no effect
D1 antag – antagonists of human D1 dopamine receptor | P21728 | HEK293 TREx D1 cells, calcium flux, dopamine EC80; active compounds read low | activity change, negative = inhibition, % at 10 µM | 360,000 compounds, 3.2% hits | AID 504652; in the data active means activity change below about -30%; further: on the % scale 0 is the no-effect control and ±100 the full control effect
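Antagonism measured as reduced calcium response to an EC80 dopamine addition following 180 s compound pre-read; cells were inducible HEK293 Trex D1 plated overnight at 30 C, read kinetically at 1 cycle/sec.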
D3 antag – blocks the human D3 dopamine receptor; P35462; D3R cells, DiscoveRx beta-arrestin luminescence, antagonist mode; active compounds read low; max response, negative = inhibition, %; 360,000 compounds, 2.5% hits; AID 652054; in the data active means max response below about -50%; further: on the % scale 0 is the no-effect control and ±100 the full control effect
Target sequence (P35462 whole entry, looked up): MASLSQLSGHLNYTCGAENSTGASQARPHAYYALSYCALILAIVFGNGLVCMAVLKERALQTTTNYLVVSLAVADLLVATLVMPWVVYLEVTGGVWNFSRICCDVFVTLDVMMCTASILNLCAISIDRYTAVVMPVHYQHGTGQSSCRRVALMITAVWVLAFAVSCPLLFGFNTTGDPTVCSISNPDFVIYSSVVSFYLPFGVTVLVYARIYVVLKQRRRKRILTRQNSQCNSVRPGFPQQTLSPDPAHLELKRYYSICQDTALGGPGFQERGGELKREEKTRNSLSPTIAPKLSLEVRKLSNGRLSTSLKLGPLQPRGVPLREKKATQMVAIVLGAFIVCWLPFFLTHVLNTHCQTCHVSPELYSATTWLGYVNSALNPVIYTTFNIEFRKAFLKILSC
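Cells expressing the human receptor were seeded at 1500 cells/well, incubated overnight at 37 degrees C in 5% CO2, then exposed to library compounds with dopamine controls for 90 minutes at 37 degrees C before luminescent detection.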
D1 agonist – activates the human D1 dopamine receptor | P21728 | 360,000 compounds, 1% hits | HEK293 T-REx D1 cells, calcium flux, agonist mode | activation, % at 2 µM; in the data active means activation above about 30%; further: 0% is about no effect
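Agonism was scored from calcium flux recorded over 180 s (1 read/s) after pintool compound addition, following a 10-cycle baseline. Cells were inducible force-coupled HEK293 TREx D1, plated overnight at 30 C and loaded with no-wash calcium dye.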
DRD3 agonist – D3 dopamine receptor (human) agonism; D3R DiscoveRx beta-arrestin cells, luminescence, 90 min; max activation, %; 410,000 compounds, 0.58% hits; in the data active means max activation above about 30%; further: 0% is about no effect
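Agonist-mode cell screen: cells plated at 1500/well and incubated overnight at 37 °C, then exposed to library compounds for 90 min at 37 °C. Detection reagent was added for 30–60 min at room temperature, and luminescence was read.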
* marks the source's active call; other numbers are inactive results. Only some compounds are listed: those with a hit (about 6% of all), similar ones and a draw of the others.

How did Cc1ccc(C(=O)NCC(c2ccco2)S(=O)(=O)c2ccc(Cl)cc2)cc1C (centres undefined) do in these assays?
D1 potentiator: -2.9; D1 agonist: -0.8; DRD3 agonist: 8.1

What do the screens show for `COCCNC(=O)c1cccc(C)c1[N+](=O)[O-]`?
D1 potentiator: -0.5; D1 antag: -32.9*; D3 antag: 2.0; D1 agonist: 0.7; DRD3 agonist: -7.1

What do the screens show for `Cc1ccc(C(=O)O)cc1S(=O)(=O)N1CCOCC1`?
D1 potentiator: 0.9; D1 antag: -9.8; D3 antag: -71.9*; D1 agonist: 4.1; DRD3 agonist: 11.0

Results for Cn1ncc(C(=O)N2CCN(c3ccc(F)cc3)CC2)c1C1CCN(C(=O)OC(C)(C)C)CC1 ?
D1 potentiator: -2.3; D1 antag: -18.1; D1 agonist: 0.4; DRD3 agonist: 8.3

What do the screens show for `CCCCCCCCN1[C@@H](CC(=O)O)c2cc(C(F)(F)F)ccc2S1(=O)=O`?
D3 antag: 5.0; DRD3 agonist: 12.9

What do the screens show for `COc1ccc(C2=NCCc3cc(OC)c(OC)cc32)cc1`?
D1 potentiator: -11.8; D1 antag: -61.1*; D3 antag: 4.5; D1 agonist: 2.6; DRD3 agonist: -3.5

What do the screens show for `CCCCCCCCCCCCCC(=O)OC(C)C`?
DRD3 agonist: -5.1

What do the screens show for `COc1cccc(C(=O)CC(=O)C(=O)Nc2ccc(C)cc2Cl)c1`?
D1 potentiator: -8.2; D1 antag: 15.2; D3 antag: 5.5; D1 agonist: -0.3; DRD3 agonist: 9.3

Results for O=C(Nc1ccc2oc(-c3ccncc3)nc2c1)c1c(F)c(F)c(F)c(F)c1F ?
D1 potentiator: -7.0; D1 antag: -21.0; D3 antag: -66.0*; D1 agonist: 7.1; DRD3 agonist: -16.0

How did CCOC(=O)CSc1nc2c(sc(=S)n2-c2ccc(CC)cc2)c(=O)[nH]1 do in these assays?
D1 potentiator: -3.7; D1 antag: 2.1; D3 antag: 100.1; D1 agonist: 2.8; DRD3 agonist: 3.5

What do the screens show for `CNc1cc(C)nc(N2CCOCC2)n1`?
D1 potentiator: 0.8; D1 antag: -0.7; D3 antag: 12.7; D1 agonist: 2.1; DRD3 agonist: 3.5

What do the screens show for `CC(C)CNS(=O)(=O)c1ccc(OCC(=O)Nc2ccc3c(c2)OCCO3)cc1`?
D1 potentiator: -7.0; D1 antag: -12.4; D3 antag: 2.8; D1 agonist: 4.1; DRD3 agonist: -8.5

Results for NC(=O)NNC1=Nc2cccc3cccc1c23 ?
D1 potentiator: -9.7; D1 antag: -3.9; D3 antag: 3.3; D1 agonist: 1.3; DRD3 agonist: -9.2

Results for O=C(NCc1nc(-c2ccc(C(F)(F)F)cc2)no1)c1cccs1 ?
D1 potentiator: 2.0; D1 antag: -33.6*; D3 antag: 14.9; D1 agonist: 3.9; DRD3 agonist: 4.1

What do the screens show for `CCCCCc1ccc(OCCCC[n+]2ccccc2)c(CCCCC)c1`?
D1 potentiator: -0.2; D1 antag: -24.3; D3 antag: -9.8; D1 agonist: 96.5*; DRD3 agonist: -0.3

Results for CCCN1CCN(c2cc3c(cc2F)c(=O)c(S(=O)(=O)c2ccc(CC)cc2)cn3CC)CC1 ?
D1 potentiator: -0.7; D1 antag: -13.6; D1 agonist: 0.4; DRD3 agonist: -17.5

What do the screens show for `O=C(CCS(=O)(=O)Cc1ccccc1)Nc1nc2c(s1)CCCC2`?
D1 potentiator: -1.5; D1 antag: 4.4; D3 antag: -102.9*; D1 agonist: 0.2; DRD3 agonist: -11.4

Results for CN(C)CC#CCC(O)(c1ccccc1)C1CCCCC1 (centres undefined) ?
D1 potentiator: -0.5; D1 antag: 5.4; D3 antag: -55.0*; D1 agonist: 5.4; DRD3 agonist: -13.1

How did CCCc1cc(=O)oc2cc(C)cc(OCC(=O)N3CCC(C(=O)O)CC3)c12 do in these assays?
D1 potentiator: -3.1; D1 antag: -64.3*; D3 antag: -11.9; D1 agonist: 0.9; DRD3 agonist: 25.6

Results for O=C(NCc1cccs1)C(=O)NCC(c1ccco1)N1CCN(c2ccccc2F)CC1 (centres undefined) ?
D1 potentiator: 0.7; D1 antag: 21.3; D3 antag: 21.9; D1 agonist: 0.3; DRD3 agonist: 72.9*

What do the screens show for `COc1ccc(CN2CCN(CC(O)Cn3c4ccccc4c4ccccc43)CC2)cc1` (centres undefined)?
D1 potentiator: -5.8; D1 antag: -93.5*; D3 antag: 3.9; D1 agonist: 23.4; DRD3 agonist: -2.6

What do the screens show for `Cc1nnc(SCC(=O)N2CCC(Cc3ccccc3)CC2)n(N)c1=O`?
D1 potentiator: 6.3; D1 antag: 5.0; D3 antag: -98.5*; D1 agonist: 1.2; DRD3 agonist: -25.5
